Compound activity as filed in PubChem.
Only some compounds are listed: those with a hit (about 1.1% of all), similar ones and a draw of the others.
CatL inh – blocks human cathepsin L protease activity | AID 460 | inhibition, %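 (tested at 10 µM)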 | 58,000 tested, 0.17% active | purified cathepsin L, fluorogenic substrate, fluorescence | P07711; in the data active = inhibition above about 45%;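 note: 0% = enzyme with no compound and 100% = no enzyme blank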
Target sequence (P07711 114-288 limits assumed): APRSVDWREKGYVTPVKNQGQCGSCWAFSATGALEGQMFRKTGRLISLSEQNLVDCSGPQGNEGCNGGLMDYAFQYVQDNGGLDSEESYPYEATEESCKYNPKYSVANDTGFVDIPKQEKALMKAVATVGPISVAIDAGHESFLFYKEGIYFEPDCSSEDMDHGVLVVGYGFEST
Target sequence (P07711 292-333 limits assumed): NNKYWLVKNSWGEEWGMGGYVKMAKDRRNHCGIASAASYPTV
CatS block – blocks human cathepsin S protease activity; recombinant cathepsin S, AMC dipeptide fluorescence, pooled mixtures; inhibition, %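 (tested at 5 µM per compound within 10-compound mixtures)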; 62,000 tested, 0.06% active; in the data active = inhibition above about 32%, passing the limit was not always enough;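 note: 0% = enzyme without compound and 100% = blank without enzyme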
Target sequence (P25774 115-331 limits assumed): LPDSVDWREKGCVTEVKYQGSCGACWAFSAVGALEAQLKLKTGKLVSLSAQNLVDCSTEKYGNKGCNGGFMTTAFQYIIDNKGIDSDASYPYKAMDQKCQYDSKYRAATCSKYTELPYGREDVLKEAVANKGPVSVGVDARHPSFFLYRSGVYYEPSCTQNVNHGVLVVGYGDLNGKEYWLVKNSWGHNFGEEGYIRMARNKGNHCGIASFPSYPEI
SKBR3 24h inh – SK-BR-3 proliferation inhibitors; SK-BR-3 viability, CellTiter-Glo ATP luminescence, 24 h; active compounds read low; viability, % at 10 µM; 41,000 tested, 0.47% active; AID 847;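 active = viability at or below the median of all test compounds minus 3 SD, in both replicates if run twice, cut at about 45% in these data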;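 note: 100% = median untreated cell wells and 0% = median positive control drug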
CatB mix inh – inhibitors of human cathepsin B in compound mixtures. 62,000 tested, 0.06% active. P07858. AID 488. inhibition, %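 (ten-compound pools at 5 µM per compound and 50 µM total)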. Purified cathepsin B, AMC dipeptide fluorescence; in the data active = inhibition above about 22%, passing the limit was not always enough;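 note: 0% = enzyme without compound and 100% = no enzyme blank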
HER2 expr 66K – lowers expression of human Her2 kinase | P04626 | SKBR-3 HER2 protein level, AlphaScreen, 18-24 h; active compounds read low | HER2 level % of control, % at 10 µM | 65,000 tested, 0.69% active | AID 645;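 active = HER2 level under 5% of the carrier-only control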;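 note: 100% = DMSO carrier and 0% = 500 nM PU-H71 HSP90 inhibitor; lower value means stronger loss of Her2 protein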
CatB block – blocks human cathepsin B protease activity. inhibition, %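 (tested at 10 µM)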. purified cathepsin B, fluorogenic substrate, fluorescence. P07858. AID 453. 63,000 tested, 0.1% active; in the data active = inhibition above about 21%;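 note: 0% = enzyme with no compound and 100% = no enzyme blank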
The depositor's hits bear a star; ? = inconclusive; · = no result shown.

SMILES	CatL inh	CatS block	SKBR3 24h inh	CatB mix inh	HER2 expr 66K	CatB block
CCN1CCc2c(C#N)c(N3CCCCC3)nc(N3CCOCC3)c2C1	-41	·	119	·	-22*	4
CCOc1ccc2[nH]c(=O)c(C(c3nnnn3Cc3ccco3)N3CCCC(C)C3)cc2c1 (stereo not drawn)	10	4	·	1	62	5
CC(=O)Nc1ccc(S(=O)(=O)/N=C2\SCCN2S(=O)(=O)c2ccc(NC(C)=O)cc2)cc1	79*	0	·	6	112	2
C=CCc1cccc2cc(C(=O)NC)c(=O)oc12	-1	-7	108	2	-18*	-3
Cn1c(Cn2c(=O)sc3ccccc32)nnc1SCC(=O)N1CCOCC1	·	0	·	3	89	3
Cc1nn(-c2cccc(Cl)c2)c2c1C(c1ccncc1)C(C#N)=C(N)O2 (stereo not drawn)	13	12	88	6	78	5
O=C(NCc1ccc2c(c1)OCO2)C1CCN(C(=O)Nc2ccc(Cl)cc2)CC1	6	8	95	-5	69	-2
CCCCN(CC)CCNC(=O)c1cc2c(=O)n(C)c3ccccc3c2n1C	-1	57*	·	3	100	-1
CCCCn1nnnc1NCc1ccc(N2CCCC2)cc1	11	-16	83	-2	·	3
CC(C(=O)Nc1ccc(S(=O)(=O)N2CCOCC2)cc1)N(c1ccccc1)S(C)(=O)=O (stereo not drawn)	0	4	122	2	89	0
Cc1ccccc1-c1nnc2s/c(=C\c3ccc(N(C)C)cc3)c(=O)n12	17	0	86	-9	57	2
CCCN1CCC(N(C)CCc2ccc(OC)c(OC)c2)CC1	19	6	110	5	87	2
NS(=O)(=O)c1ccc(NC(=O)CSC2=NC(=O)C(c3ccccc3)C(=O)N2)cc1 (stereo not drawn)	7	-10	·	-6	94	8
CCOc1ccccc1-n1c(SCC(=O)NC2CCCC2)nnc1-c1ccoc1C	17	11	98	6	97	6
COc1cccc(-c2nnc(SCC(=O)N(C(C)C)C(C)C)o2)c1	1	-10	84	-1	73	4
Cc1ccc(-n2nc(C)c3c2OC(N)=C(C#N)C3c2ccc(F)cc2)cc1 (stereo not drawn)	-6	18	104	4	-28*	3
COc1cccc(-c2nnn(CC(=O)O)n2)c1	7	23	99	1	-22*	-1
C=CCn1cnc2c(c1=O)c1nc3ccccc3nc1n2/N=C/c1cc(OC)c(OC)c(OC)c1	20	9	82	8	-25*	-1
COCc1nnc(NC(=O)c2ccc(S(=O)(=O)N(C)C3CCCCC3)cc2)o1	-3	7	27*	3	106	6
COc1ccc2c(c1OC)C(=O)OC2Nc1ccccc1S(=O)(=O)C(F)F (stereo not drawn)	0	8	97	8	-21*	-6
COC(=O)c1cc(Nc2ncnc3c2cnn3-c2ccccc2)cc(C(=O)OC)c1	·	23	·	0	32	6
CCN1c2ccccc2NC2N=C(OC)C(c3ccccc3)C21 (stereo not drawn)	23	5	36*	-2	10	4
CCOC(=O)N1CC=C2C(C#N)=C(N)C(C#N)(C#N)[C@H](c3ccc(OCC)c(OCC)c3)[C@H]2C1	33	22	91	-1	125	0
COc1ccc(-n2c(Cc3cccn3C)nnc2SCC(=O)NCc2ccccc2Cl)cc1	101*	0	·	0	106	0
CCOC(=O)CNS(=O)(=O)c1cc(-c2n[nH]c(=O)c3ccccc23)ccc1C	7	·	111	·	173	23*
SMILES	CatL inh	CatS block	SKBR3 24h inh	CatB mix inh	HER2 expr 66K	CatB block
O=S(=O)(CCN1CCN(C(c2ccccc2)c2ccccc2)CC1)C(F)(F)F	5	44	79	2	-2.0*	1
c1ccc(-c2csc(-n3cnnn3)n2)cc1	-2	6	99	7	82	-1
COCC(C)NC(=O)CCS(=O)(=O)c1nc(-c2ccc(OC)cc2)cc(C(F)(F)F)n1 (stereo not drawn)	4	2	?	7	-20*	1
Cc1c(C(=O)NCCc2ccccc2)oc2ccc(S(=O)(=O)N3CCOCC3)cc12	-1	-5	91	0	186	3
CCOC(=O)CS(=O)(=O)c1nc(-c2ccc(F)cc2)cc(C(F)(F)F)n1	-6	-1	26*	6	-18*	1
COc1ccccc1CN(Cc1ccco1)S(=O)(=O)c1ccc(-n2cnnn2)c(OC)c1	10	60*	98	15	93	7
C=C(C)Cn1c(-c2ccc(OC)cc2)nc2ccccc21	8	·	95	·	-20*	3
CCN(CC)CCNC(=O)c1cc2c(=O)n(C)c3ccccc3c2n1C	23	48*	·	-2	110	8
O=C(COc1ccc2ccccc2c1CN1CCOCC1)N1CCc2ccccc21	12	-1	·	0	40	5
CC(=O)Nc1cccc(NC(=O)c2c(-c3ccccc3Cl)noc2C)c1	2	0	·	2	-19*	0
C/C(=N\O)C(=O)C(CN1CCCCC1)CN1CCCCC1	1	6	·	5	-12*	5
COCCCNC(=O)CN(c1cccc(Cl)c1)S(C)(=O)=O	15	8	·	-3	75	1
CC(=O)/C(CN1CCCCC1)=N\O	8	2	84	-6	91	-2
Cc1c(C#N)c(N)c(C(=O)c2ccccc2)n1Cc1ccccc1	18	17	97	2	-32*	0
C=CCc1cccc2cc(C(=O)N(C)C)c(=O)oc12	-2	-1	104	2	112	4
CCN(CC)c1nc(N)nc(NS(=O)(=O)c2ccc(Cl)cc2)n1	·	3	·	-1	92	-5
O=C(Oc1ccc2c(c1)OCO2)c1cc2c(s1)CCC2	14	9	·	5	-7.5*	4
Cc1cc(Cl)ccc1NC(=O)CSc1nnc(-c2ccncc2)n1Cc1ccco1	-7	0	39*	8	102	1
COc1ccc(N(Cc2cc3ccc(C)cc3[nH]c2=O)C(C)=O)cc1	35	6	95	1	90	5
Cc1cc(C)c(S(=O)(=O)N2CCN(C)CC2)c(C)c1	-2	-6	104	0	117	·
Cc1ccc(C(=O)COC(=O)CNC(=O)c2ccco2)cc1	10	8	102	0	92	6
COc1nnc(-c2ccc(C)c(S(=O)(=O)NCCO)c2)c2ccccc12	-2	-10	100	-16	98	3
